The values below come from PubChem BioAssay.

Activity calls are given as the source filed them.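 The calls were made as follows, unless noted: active = fluorescence slope higher than the sample average by over 3 SD (cut at about -0.22 in these data, passing the limit was not always enough); inactive = the rest.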

A short description of assay [1]: inhibitors of TNFa-induced NFkB p65 translocation, primary screen, imaging, HUVEC, MLSMR starter and 10KST1 sets (AID 438;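 active = inhibition above 20% together with a positive visual image hit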;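 also: compound added about 3h40 before a 20 min TNFalpha stimulation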;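 as to inhibition: signal is the nuclear over cytoplasmic p65 intensity ratio per well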). The conditions noted are these: HUVEC TNFa-induced p65 nuclear translocation; cell count: measured here: nuclei count (cytotoxicity indicator), at 2.08 µM; inhibition: at 2 µM, stronger effect = higher value, 0% TNFa-plus-vehicle, 100% no-TNFa wells.
The nature of assay [2]: reduction of polyQ htt aggregates in cells – imaging, exon1htt(103Q)mCFP cells, high-content imaging, primary screen (AID 483;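 active = visual image review flags a hit and inhibition of aggregation exceeds 20%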;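 also: compound exposure lasted 3 days before fixation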;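 as to nuclei count: percent of the per-plate median nuclei count of sample wells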). The conditions noted are these: exon1htt(103Q)mCFP cell line, aggregate imaging, at 2 µM; inhibition of aggregation: stronger effect = higher value; nuclei count: measured here: cell count, toxicity.
Assay [3] can be described thus: endothelial E-selectin expression blockers – imaging, HUVEC, immunofluorescence, MLSMR starter and 10KST1 sets, primary screen (AID 487;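 active = visually confirmed hit in the image check and inhibition above 20%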;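 as to inhibition: signal is fraction of cell area covered by stained E-selectin grains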;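 as to nuclei count: 100% = median nuclei count of all wells on the same plate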). The conditions noted are these: HUVEC TNFalpha-induced E-selectin immunofluorescence imaging, at 2 µM; inhibition: stronger effect = higher value; nuclei count: measured here: cell number, toxicity.
For assay [4], the target named is Voltage-gated potassium channel subunit beta-2 (Rattus norvegicus) (UniProt P62483). Description: inhibitors of rat Kvbeta2 reductase activity – biochemical, NADPH fluorescence, primary screen (AID 622).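 Also: slope of raw intensity against log time taken from 70 to 1610 s.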 The conditions noted are these: recombinant KvBeta, 4-cyanobenzaldehyde reduction, at 10 µM, stronger effect = higher value.
Assay [5] has the same target. Description: enhancers of rat Kvbeta2 NADPH turnover – biochemical, NADPH fluorescence, primary screen (AID 623;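 active = NADPH fluorescence slope more negative than the mean of all samples by about 3 SD, 99.7% confidence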;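 also: fluorescence intensity change per second fitted from 20 to 320 s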). As to conditions: Recombinant KvBeta, NADPH fluorescence decrease slope, 10 min; at 10 µM; stronger effect = lower value.
Assay [6] has as its target Alpha-2C adrenergic receptor (Homo sapiens) (UniProt P18825). The assay is described as follows: compounds altering alpha2C-coupled GIRK flux – cell-based, HEK293 alpha2C/GIRK1/2, thallium flux, primary screen (AID 624;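 active = fluorescence slope after compound addition differing from the mean of all screened samples at 99.7% confidence, in either direction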;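 also: slope of fluorescence ratio to pre-addition baseline per second over 15 to 24 s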). The conditions noted are these: thallium flux BTC fluorescence, at 10 µM, actives lie on both sides.
Assay [7] in a line: blockers of RIG-like receptor reporter activation – cell-based, Sendai virus stimulus, luciferase, 10K MLSCN set, TLR/RLR signaling modifier project, primary screen (AID 602276;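 active = inhibition at or above 50% at 10 µM; inactive = inhibition below 50%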;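 also: firefly luciferase from ISG56 promoter only with Renilla not read in this screen; 0% = Sendai virus plus DMSO and 100% = medium plus DMSO without virus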). The conditions noted are these: HEK293 RL24 IRF3 luciferase reporter, at 10 µM, stronger effect = higher value. Background: In a reporter assay the amount or activity of a reporter protein is the signal.
A short description of assay [8]: TLR3 IRF3 reporter activation blockers – cell-based, poly I:C stimulus, luciferase, 10K MLSCN set, primary screen (AID 602277;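 active = inhibition of the reporter signal at or above 50%; inactive = inhibition below 50%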). The conditions noted are these: HEK293-TLR3 RL24 IRF3 luciferase reporter, at 10 µM, stronger effect = higher value.

Voltage-gated potassium channel subunit beta-2 (Rattus norvegicus), sequence (P62483 whole entry, looked up): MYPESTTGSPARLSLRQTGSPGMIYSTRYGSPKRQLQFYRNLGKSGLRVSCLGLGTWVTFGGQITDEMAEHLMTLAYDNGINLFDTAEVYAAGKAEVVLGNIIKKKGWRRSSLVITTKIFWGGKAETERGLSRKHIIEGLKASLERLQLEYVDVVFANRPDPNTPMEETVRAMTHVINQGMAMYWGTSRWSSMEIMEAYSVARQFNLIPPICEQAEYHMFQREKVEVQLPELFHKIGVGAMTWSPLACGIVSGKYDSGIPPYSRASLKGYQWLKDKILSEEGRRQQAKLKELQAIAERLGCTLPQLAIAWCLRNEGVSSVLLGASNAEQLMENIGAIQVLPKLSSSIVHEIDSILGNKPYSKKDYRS
Alpha-2C adrenergic receptor (Homo sapiens), sequence (P18825 whole entry, looked up): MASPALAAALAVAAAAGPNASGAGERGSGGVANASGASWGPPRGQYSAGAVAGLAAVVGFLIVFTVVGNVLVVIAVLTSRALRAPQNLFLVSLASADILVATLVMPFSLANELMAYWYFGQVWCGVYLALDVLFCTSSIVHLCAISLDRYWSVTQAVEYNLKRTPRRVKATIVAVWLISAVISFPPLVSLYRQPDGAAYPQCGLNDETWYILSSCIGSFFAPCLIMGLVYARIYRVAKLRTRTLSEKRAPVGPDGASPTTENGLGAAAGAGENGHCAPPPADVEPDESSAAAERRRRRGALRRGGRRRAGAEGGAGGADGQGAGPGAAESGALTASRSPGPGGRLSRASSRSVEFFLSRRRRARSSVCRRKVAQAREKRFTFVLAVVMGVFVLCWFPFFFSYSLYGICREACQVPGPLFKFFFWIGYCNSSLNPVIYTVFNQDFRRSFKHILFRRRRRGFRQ

Take `Cc1cccc(OCCNC(=O)c2ncn[nH]2)c1`: the cell count in assay [1] was determined as 228. For the same compound, the inhibition in assay [1] is 4.2% (inactive); in assay [3] it was -263% (inactive); in assay [7], 5.98% (inactive); in assay [8], 32.3% (inactive). Also, the inhibition of aggregation in assay [2] was 1.8% (inactive). Besides, the nuclei count in assay [2] stood at 100%; in assay [3], 144%. Besides, the fluorescence slope in assay [4] was -0.443 (inactive). Further, in assay [5], the NADPH fluorescence slope was -1.6e-05 (inactive). Moreover, in assay [6], the slope is 0.00209 (inactive).

Turning to `Cn1c(=O)c2c(ncn2CC(=O)OCC(=O)NC2CCCc3ccccc32)n(C)c1=O` (stereo not drawn), the cell count in assay [1] was 392. The inhibition in assay [1] is 2.7% (inactive); in assay [3], -85.1% (inactive); in assay [7], 2.45% (inactive); in assay [8], 22.5% (inactive). Also, the inhibition of aggregation in assay [2] is 23.7% (inactive). The nuclei count in assay [2] stood at 64.6%; in assay [3], 112%. Besides, the fluorescence slope in assay [4] was -0.616 (inactive). Further, the NADPH fluorescence slope in assay [5] is 2.2e-06 (inactive). Further, the slope in assay [6] is 0.00842 (inactive).

Turning to `CC(C)OC(=O)c1cccc(C(=O)O)n1`, the cell count in assay [1] is 441. Further, the inhibition in assay [1] was 4.6% (inactive); in assay [3] it was -285% (inactive); in assay [7], 11.6% (inactive); in assay [8], 12.7% (inactive). Moreover, the inhibition of aggregation in assay [2] is -5.9% (inactive). Also, the nuclei count in assay [2] came to 92.5%; in assay [3] it was 110%. Further, in assay [4], the fluorescence slope was -0.495 (inactive). Besides, in assay [5], the NADPH fluorescence slope was -2.4e-05 (inactive). The slope in assay [6] was 0.00557 (inactive).

As for `COC(=O)c1ccccc1NC(=O)C1CC=CCC1C(=O)O` (stereo not drawn), the cell count in assay [1] was found to be 373. Also, the inhibition in assay [1] is 4.2% (inactive); in assay [3], 0.7% (inactive); in assay [7], 16.2% (inactive); in assay [8], 22.4% (inactive). Also, in assay [2], the inhibition of aggregation was -0.6% (inactive). For the same compound, the nuclei count in assay [2] stood at 96.6%; in assay [3], 98.1%. In assay [4], the fluorescence slope is -0.479 (inactive). Further, the NADPH fluorescence slope in assay [5] is -3.3e-05 (inactive). Also, the slope in assay [6] is 0.00613 (inactive).

For the compound `CCOC(=O)C1=C(C)Nc2nnnn2C1c1c[nH]c2ccccc12` (stereo not drawn), in assay [1], the cell count turned out to be 498. The inhibition is 0.6% (inactive) in assay [1], -59.7% (inactive) in assay [3], 7.12% (inactive) in assay [7] and 8.76% (inactive) in assay [8]. In addition, in assay [2], the inhibition of aggregation was 1.4% (inactive). Also, the nuclei count in assay [2] came to 47.3%; in assay [3] it was 101%. Besides, in assay [4], the fluorescence slope is -0.612 (inactive). For the same compound, the NADPH fluorescence slope in assay [5] is -1.2e-05 (inactive). Further, in assay [6], the slope is 0.00469 (inactive).

Regarding `CCCN1CCN(C(=O)Cn2c(=O)oc3cc(S(=O)(=O)NCc4ccccc4)ccc32)CC1`, the cell count in assay [1] came out at 809. Further, the inhibition was 1.6% (inactive) in assay [1], -19.9% (inactive) in assay [3], 8.82% (inactive) in assay [7] and 23.8% (inactive) in assay [8]. Also, the inhibition of aggregation in assay [2] was -16.6% (inactive). Moreover, the nuclei count in assay [2] was 117%; in assay [3], 114%. Also, the fluorescence slope in assay [4] is -0.51 (inactive). Moreover, the NADPH fluorescence slope in assay [5] was -2.7e-05 (inactive). In addition, the slope in assay [6] is 0.00639 (inactive).

For the compound `Cc1nnc2n(-c3ccc(Cl)cc3)c(=O)c3c4c(sc3n12)CN(C)CC4`, the cell count in assay [1] was 386. Also, the inhibition in assay [1] is -5.7% (inactive); in assay [3], 22% (inactive); in assay [7], -17.3% (inactive); in assay [8], -5.51% (inactive). Also, the inhibition of aggregation in assay [2] was 8.9% (inactive). Also, the nuclei count in assay [2] came to 93.3%; in assay [3] it was 89.5%. Besides, the fluorescence slope in assay [4] is -0.477 (inactive). The NADPH fluorescence slope in assay [5] is -0.000149 (inactive). For the same compound, the slope in assay [6] is 0.00624 (inactive).

As for `Cc1c(C#N)sc2nc(-c3ccccc3)nc(N3CCCC3)c12`, the cell count in assay [1] amounted to 388. For the same compound, the inhibition was -8.7% (inactive) in assay [1], -50% (inactive) in assay [3], 16.9% (inactive) in assay [7] and 26% (inactive) in assay [8]. Further, in assay [2], the inhibition of aggregation is -28.2% (inactive). For the same compound, the values for the nuclei count in assay [2] and in assay [3] were 99.9% and 130%, respectively. In assay [4], the fluorescence slope was -0.236 (inactive). Moreover, the NADPH fluorescence slope in assay [5] is -1.1e-05 (inactive). The slope in assay [6] was 0.011 (active).

Broadly, the inhibition is the relative decrease from the control value, in per cent.
